From ChEMBL document CHEMBL4513216, “Probing the Open Global Health Chemical Diversity Library for Multistage-Active Starting Points for Next-Generation Antimalarials” (ACS Infect Dis, 2020)
About 8,600 (12%) of roughly 69,000 compounds showed an effect of 50% or more. The sample holds strong results, similar compounds and a random draw of the others, so the mix is not that of the screen.

System: Plasmodium berghei
Test: Screen against P. berghei liver stage (PbLuc), transformed with Luciferase, at 10uM
Type: functional, HepG2
Conditions: tested at 10 uM

SMILES	INHIBITION
CN(Cc1ccccc1)C(=O)CCNS(=O)(=O)c1cccnc1	-17.6%
CSCc1cc(F)ccc1CNCc1cccnc1	35.4%
CC1(C)Cc2nc(C(C)(C)C)ncc2C(NC(=O)CN)C1 (stereo unspecified)	36.8%
Cc1nonc1NC(=O)C1SCCc2ccccc21 (stereo unspecified)	-92.8%
Cc1nc(CN2CCc3ncnc(C4CCOC4)c3CC2)cs1 (stereo unspecified)	-33%
CCS(=O)(=O)N1C[C@@H]2C[C@H](C(=O)N(C)C)[C@H](C1)O2	22.2%
Cc1ncc2c(n1)CN(C(C(N)=O)c1ccccc1)CC2 (stereo unspecified)	-40.4%
c1nc2n(c1CN1CCOCC1)CCN(C1CCOC1)CC2 (stereo unspecified)	-52.3%
O=C(CCCNc1ncccn1)N1CCCC(n2cncn2)C1 (stereo unspecified)	27.6%
Clc1ccccc1CN1CCc2nc(C3CCCNC3)ncc2C1 (stereo unspecified)	6.32%
Cc1nccn1CC1CCCN1S(=O)(=O)Cc1cccc(F)c1 (stereo unspecified)	-7.35%
CNCC[C@H]1CC(C)(C)Oc2ccc(C)cc21	53%
Cc1ccccc1Oc1ncccc1CNS(C)(=O)=O	0.139%
CN1CCc2nc(C3CCCN(S(=O)(=O)N4CCCC4)C3)ncc2C1 (stereo unspecified)	23.325%
O=C1[C@@H]2CCN(Cc3ccc(F)cc3)C[C@@H]2OCCN1c1cccnc1	24.9%
c1ncc2c(n1)CN(Cc1nc(-c3ccsc3)no1)CC2	-16%
O=C(NCc1cc[nH]n1)N1CCN(c2ccccc2Cl)CC1	39.2%
O=C(Nc1nccs1)C1CCCN1Cc1ccccn1 (stereo unspecified)	87.6%
Cc1n[nH]c(C)c1NC(=O)CN1CCN(c2nccs2)C(C)C1 (stereo unspecified)	14.4%
NC(=O)c1cc(C2CCCN(CCCOc3ccc(F)cc3)C2)n[nH]1 (stereo unspecified)	14.22%
O=C1NCCN2CCN(C(=O)NCCc3ccccc3)CC12 (stereo unspecified)	61.1%
CCc1nc(CN2CCCN(c3nc4ccccc4o3)CC2)no1	-8.19%
CC(C)Oc1cccc(CNC(=O)NC(C)(C(=O)O)c2ccco2)c1 (stereo unspecified)	14.4%
Cc1ccc(C)c(OC2CCN(C(=O)CNc3ccccc3Cl)CC2)c1	83.9%
O=C(NC1CC1)[C@H]1C[C@H]2OCC[C@H]2N(Cc2ccc(F)cc2)C1	-15.3%
O=C(CCc1ccccn1)N1CCCC1	-8.11%
